Data from PubChem BioAssay AID434955 (Southern Research Specialized Biocontainment Screening …, 2010).
The campaign covered roughly 330,000 compounds. About 880 (0.27%) were called active. Not shown: some 1% with an inconclusive outcome. The rule behind the calls is not given here. Only a sample is shown.

Test: beta-lactam sensitization of Mtb H37Rv, H37Rv (AID 434955);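 note: growth measured after seven days incubation then overnight dye step; 0% = bacteria only wells and 100% = bacteria with antibiotic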
Settings: M. tuberculosis H37Rv growth with meropenem, percent inhibition, at 25 µM
[1] = measured here: primary screen without meropenem

| SMILES | inhibition (stronger effect = higher value) | inhibition [1] |
| --- | --- | --- |
| CCC1CO/C(=C(\C(=C(Cl)Cl)N2CCOCC2)[N+](=O)[O-])N1 (stereo unspecified) | -17.5% (inactive) | -10.3% |
| CCOC(=O)N1CCN(C(=O)C2CCN(S(C)(=O)=O)CC2)CC1 | 2.13% (inactive) | -5.28% |
| O=c1[nH]c(=O)n(Cc2ccco2)c2c1C(C(F)(F)F)(C(F)(F)F)N=C(c1ccco1)N2 | -12.9% (inactive) | -21.1% |
| O=c1c2ccccc2ncn1CCCCOc1ccccc1F | -1.85% (inactive) | 11.4% |
| Cn1nc(C(F)(F)F)cc1C(=O)O | -2.73% (inactive) | 4.91% |
| O=C1CC2(CCCC2)Oc2ccc(Cl)cc21 | -2.7% (inactive) | -12.8% |
| COc1ccc(C2C(C(C)=O)=C(O)C(=O)N2c2nccs2)cc1 (stereo unspecified) | -8% (inactive) | -1.43% |
| NC(=O)COC(=O)c1sc2cc(F)ccc2c1Cl | 40.4% (inactive) | 37.9% |
| O=C(NC(Cc1ccccc1)C(=O)O)/C(=C\c1ccccc1)NC(=O)c1ccco1 (stereo unspecified) | -13.2% (inactive) | -12.5% |
| CN1CCc2nc(SC(C(=O)O)c3ccccc3)c(C#N)c(-c3cccs3)c2C1 (stereo unspecified) | -5.45% (inactive) | -0.72% |
| CCOc1cc(C)ccc1OCc1nnc(SCC(=O)Nc2cccc(C(=O)O)c2)n1-c1ccccc1 | -1.64% (inactive) | -0.86% |
| CCOC(=O)c1ccc(NC(=O)C2CC(=O)N(c3ccc4c(c3)OCCO4)C2)cc1 (stereo unspecified) | -4.22% (inactive) | 4.56% |
| O=C(c1ccc(F)cc1)n1c(=S)nc2ccccn21 | -3.39% (inactive) | -1.53% |
| CN1CCN(NC(=O)Nc2ccc(Br)cc2)CC1 | 5.75% (inactive) | 6.69% |
| CC(=O)C1=C(C)NC(=O)NC1c1ccc2c(c1)OCO2 (stereo unspecified) | -1.59% (inactive) | 7.05% |
| COc1ccc(NC2CCCN(C(=O)c3ccncc3)C2)cc1 (stereo unspecified) | -5.62% (inactive) | 1.6% |
| Cc1cc(C)cc(N(CCC#N)C(=O)CN2C(=O)NC3(CCCC3)C2=O)c1 | -5.09% (inactive) | -6.67% |
| CC(C)N1CCC(NC(=O)Nc2ccccc2)CC1 | -9.18% (inactive) | -1.81% |
| Cc1ccc(NS(=O)(=O)c2ccc(-c3coc(C)n3)cc2)c(C)c1 | -2.05% (inactive) | 3.59% |
| COc1ccc(C(=O)NC(C)Cn2nc(C)cc2C)cc1OC1CCN(C(C)=O)CC1 (stereo unspecified) | -1.95% (inactive) | -5.6% |
| COCCCNC(=O)Cc1ccc(-n2c(C)nc3cccnc32)cc1 | -2.02% (inactive) | -1.03% |
| O=C(NCCC1=CCCCC1)c1ccc(-n2cncn2)cc1 | 3.02% (inactive) | 10.8% |
| CC1CCN(S(=O)(=O)c2ccc(NC(=O)C3CC(=O)N(c4ccccc4)C3)cc2)CC1 (stereo unspecified) | 1.58% (inactive) | 6.16% |
